High-throughput results: PubChem, Broad Institute
Sampled rows, rich in hits. Any-hit rate of the full collection: about 2.1%.
STAT3 binder: binders of human STAT3. Small molecule microarray, His-STAT3 binding, anti-His fluorescence. calls only. 17,000 tested, 0.2% active. AID 624138;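 active means compounds whose four printed spots each show fluorescence over background unusually high for their array block, chance value under 7%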
mut p53 SMM: binders of human mutant p53; calls only; small molecule microarray binding, anti-GST fluorescence; 17,000 tested, 0.4% active;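 active means compounds whose four printed spots each glow above background more than chance allows, each with a p-value under 7%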
c-Myc SMM: binders of human c-Myc | P01106 | small molecule microarray, His-c-Myc binding, anti-His fluorescence | calls only | 17,000 tested, 1.5% active | AID 624141;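 active means spot fluorescence over background with P-value below 7% in all four replicate spots, showing protein binding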
Target sequence (P01106 whole entry, looked up): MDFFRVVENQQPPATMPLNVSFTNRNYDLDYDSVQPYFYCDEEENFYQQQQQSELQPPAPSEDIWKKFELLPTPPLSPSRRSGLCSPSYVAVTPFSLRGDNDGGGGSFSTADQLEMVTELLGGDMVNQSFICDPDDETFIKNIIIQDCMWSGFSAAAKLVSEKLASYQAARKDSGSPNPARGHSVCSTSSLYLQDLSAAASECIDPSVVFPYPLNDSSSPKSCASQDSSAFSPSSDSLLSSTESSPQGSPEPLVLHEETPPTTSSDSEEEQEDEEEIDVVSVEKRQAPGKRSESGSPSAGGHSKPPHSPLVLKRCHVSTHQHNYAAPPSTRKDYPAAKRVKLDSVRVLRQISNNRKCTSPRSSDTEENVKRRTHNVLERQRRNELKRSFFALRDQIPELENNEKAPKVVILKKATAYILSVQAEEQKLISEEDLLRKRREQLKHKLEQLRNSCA
NFkB binder: binders of human NF-kappa-B p105; P19838; 17,000 tested, 1.3% active; Small molecule microarray, anti-His fluorescence binding; calls only;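 active means spot fluorescence over background significantly raised, with a chance value under 7% in all four replicate spots of the compound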;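 further: probe protein is his-tagged human p50 processed subunit at 1 µg/ml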
Each line names hits and unclear results; the compound was inactive in the other large screens.

C[C@H](CO)N1C[C@H](C)[C@@H](CN(C)S(=O)(=O)c2ccccc2)OCCCC[C@H](C)Oc2ccc(N(C)C)cc2C1=O	mut p53 SMM active
CC(C)CC(NS(=O)(=O)c1cccc2nsnc12)C(=O)O (stereo not drawn)	c-Myc SMM active, NFkB binder active
C[C@@H]1CN([C@H](C)CO)C(=O)Cc2cc(NC(=O)CCN3CCOCC3)ccc2O[C@H]1CN(C)Cc1ccc(-c2ccccc2)cc1	none
O=C1c2ccccc2C(=O)N1CC1CCN(Cc2cccc(OCCO)c2)CC1	c-Myc SMM active
CCc1ccc(C(Nc2cc(C)ccn2)c2ccc3cccnc3c2O)cc1 (stereo not drawn)	mut p53 SMM active
C[C@H](CO)N1C[C@H](C)[C@H](CN(C)C(=O)NC2CCCCC2)Oc2c(NC(=O)Nc3ccc(F)cc3)cccc2C1=O	none
CC1=C(CO)C(=O)OC([C@@H](C)[C@H]2CCC3C4CC=C5C[C@@H](O[C@@H]6O[C@H](CO)[C@@H](O)[C@H](O)[C@H]6O)C[C@H](O)[C@]5(C)C4CC[C@@]32C)C1 (stereo partly drawn)	none
O=C1c2ccccc2C(=O)N1C1CCN(Cc2ccc(OCCO)cc2)CC1	none
C[C@@H]1CN([C@@H](C)CO)C(=O)Cc2cc(NC(=O)CCN3CCOCC3)ccc2O[C@H]1CN(C)Cc1ccc(-c2ccccc2)cc1	c-Myc SMM active
CCOc1ccccc1C(=O)Oc1c(S(=O)(=O)c2ccc(C)cc2)c(C)nn1-c1ccccc1	c-Myc SMM active
COc1cc2c(cc1OC)CN(C(=O)[C@@H]1[C@H]3C(=O)O[C@H](c4ccccc4)[C@H](c4ccccc4)N3[C@H](c3ccccc3OCCO)[C@@]13C(=O)Nc1ccccc13)CC2	none
CCOc1ccccc1NC(=O)c1ccccc1N(C)S(=O)(=O)c1ccc(C)cc1	none
Cc1ccc(NC(=O)C(C)NS(=O)(=O)c2ccc(F)cc2)c(C)c1 (stereo not drawn)	none
Cc1cccc(NC(=O)CSc2nnc(-c3cccs3)n2-c2ccccc2)c1C	none
O=C(Nc1ccccc1)c1ccc(CSc2nnc(-c3ccncc3)n2-c2ccccc2)cc1	none
COc1cc(-c2nc3ccccc3s2)cc(Br)c1OCC(=O)O	c-Myc SMM active
C[C@H](CO)N1C[C@H](C)[C@@H](CN(C)C(=O)NC2CCCCC2)Oc2c(NC(=O)Nc3ccc(C(F)(F)F)cc3)cccc2C1=O	c-Myc SMM active, NFkB binder active
C=CCOC(=O)[C@H]1[C@@H]2C(=O)O[C@@H](c3ccccc3)[C@@H](c3ccccc3)N2[C@@H](c2ccc(OCCOC(=O)[C@@H]3C[C@@H]4C(=O)N[C@@H](Cc5ccccc5)C(=O)N4[C@@H]3c3cccc(OCCO)c3)cc2)[C@]12C(=O)Nc1ccc(I)cc12	NFkB binder active
Cc1nc2ccc(NC(=S)NCCCO)cc2nc1C	c-Myc SMM active
CC(C)(O)[C@@H]1Cc2cc3ccc(=O)oc3cc2O1	none
COc1ccc(CO[C@H]2O[C@H](CO)[C@@H](O)[C@H](O)[C@H]2NC(C)=O)c2cc(C)oc12	none
Cc1noc(C)c1NC(=O)Nc1ccc2c(c1)C(=O)N([C@H](C)CO)C[C@H](C)[C@@H](CN(C)C(=O)C1CCCCC1)OCCCC[C@@H](C)O2	none
OC1c2ccccc2-c2c3c(cc4c2C1NCC4)OCO3 (stereo not drawn)	c-Myc SMM active, NFkB binder active
CN(CCC#N)S(=O)(=O)c1cccc2nsnc12	none
COc1cc(/C(C)=C/C(C)(O)C(C)O)oc(=O)c1C (stereo not drawn)	none
Cc1noc(C)c1NC(=O)Nc1ccc2c(c1)C(=O)N([C@@H](C)CO)C[C@@H](C)[C@@H](CN(C)C(=O)C1CCCCC1)OCCCC[C@H](C)O2	c-Myc SMM active
Cc1cccc(NC(=O)CCC(=O)O)c1	c-Myc SMM active
Cc1sc2nc(SCC(=O)O)n(-c3ccc(Cl)c(Cl)c3)c(=O)c2c1C	none
Cc1noc(C)c1NC(=O)Nc1ccc2c(c1)C(=O)N([C@@H](C)CO)C[C@@H](C)[C@H](CN(C)C(=O)C1CCCCC1)OCCCC[C@H](C)O2	c-Myc SMM active, NFkB binder active
Cc1ccc(NC(=O)c2cccc(NC(=O)CCC(=O)O)c2)cc1C	none
COc1c(-c2ccccc2)oc2c(CC=C(C)C)c3c(c(OC)c2c1=O)C=CC(C)(C)O3	none
Cc1noc(C)c1S(=O)(=O)N(C)C[C@H]1OCCCC[C@@H](C)Oc2ccc(NC(=O)NC(C)C)cc2C(=O)N([C@@H](C)CO)C[C@H]1C	c-Myc SMM active
N#CCCSCc1ccc2oc(C(=O)O)cc2c1	c-Myc SMM active
COc1ccc(OCC(=O)Nc2ccccc2-c2nc3ccccc3s2)cc1	none
